Measurements from PubChem BioAssay (Tox21).
Results filed as inconclusive are left out. Entries that show only a call come without a potency. A number with no mark means an inactive call. Activity calls are given as the source filed them. Unless noted, the call rests on the fitted dose curve; in most records, active means well fitted curve in the direction sought with a large enough effect in the repeat runs; inconclusive means weak or mixed curves; inactive means no such curve, though single readings can be large; an effect the other way counts as inactive or inconclusive.

Columns and labels:
[1] = qHTS assay to identify aromatase inhibitors - cell viability counter screen (AID 743084);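 further: cells stimulated with testosterone during compound exposure; nearly all actives have a fitted effect of over 55% in size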
[2] = molecular target: Aryl hydrocarbon receptor (Homo sapiens) (UniProt P35869); assay: qHTS assay to identify small molecule that activate the aryl hydrocarbon receptor (AhR) signaling pathway (AID 743085); further: nearly all actives have a fitted effect of over 15% in size; further: potency means the concentration at half of the fitted maximal effect;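 on activation: HG2L7.5c1 human HepG2 liver cells with stably integrated DRE-driven firefly reporter; series mostly up to about 70 µM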
In short: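 AhR agonist activity is inferred from enhanced light output of a DRE-controlled firefly luciferase reporter in HepG2 cells, measured with ONE-Glo following 24 h treatment at 37C.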

[3] = qHTS assay to identify small molecule that activate the aryl hydrocarbon receptor (AhR) signaling pathway - cell viability counter screen (AID 743086);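 further: HepG2 liver cells carrying the AhR DRE luciferase reporter; series mostly up to about 70 µM; nearly all actives have a fitted effect of over 45% in size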
In short: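 HepG2-AhR-luc (HG2L7.5c1) cells, 4000/well, were preincubated 5 h at 37C, exposed to compound in qHTS format for 24 hr at 37C, then given CellTiter-Fluor for 30 min; viability was read as fluorescence in the reporter wells.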

[4] = molecular target: Peroxisome proliferator-activated receptor gamma (Homo sapiens) (UniProt P37231); assay: qHTS assay to identify small molecule agonists of the peroxisome proliferator-activated receptor gamma (PPARg) signaling pathway (AID 743094; active means well fitted activation curve with a large enough effect in the signal ratio in the repeat runs, not every such curve was filed as active; the % refers to the signal ratio)
In short: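 Compounds dissolved in DMSO were added to PPARg UAS-bla HEK293H cells for 17 h at 37C, and reporter expression was quantified by fluorescence intensity after 1 h with LiveBLAzer B/G FRET substrate.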

[5] = molecular target: Peroxisome proliferator-activated receptor gamma (Homo sapiens) (UniProt P37231); assay: qHTS assay to identify small molecule antagonists of the peroxisome proliferator-activated receptor gamma (PPARg) signaling pathway (AID 743191; calls by dose curve; further: series mostly up to about 63 µM; nearly all actives have a fitted effect of over 30% in size)
In short: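 GeneBLAzer PPARg UAS-bla HEK293H cells carrying a UAS-driven beta-lactamase reporter were plated at 3000 cells/well, preincubated 5 h at 37C, then given compound for 17 h at 37C; LiveBLAzer B/G FRET substrate was read after 1 h at room temperature.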

[6] = qHTS assay to identify small molecule antagonists of the peroxisome proliferator-activated receptor gamma (PPARg) signaling pathway - cell viability counter screen (AID 743194); further: nearly all actives have a fitted effect of over 55% in size
In short: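 PPARg-UAS-bla HEK293H cells were plated, rested 5 h at 37 C, then treated with compounds plus rosiglitazone (50 nM final) for 17 h at 37 C; viability was then read by CellTiter-Glo luminescence after 30 min at room temperature.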

[7] = qHTS assay for small molecule agonists of the antioxidant response element (ARE) signaling pathway (AID 743202; active means well fitted activation curve with a large enough effect in the signal ratio in the repeat runs, not every such curve was filed as active; the % refers to the signal ratio)
In short: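 Compounds delivered in DMSO to ARE-bla HepG2 cells (2,000 cells/well, pre-incubated 5 h) and left 16 h at 37 C. LiveBLAzer B/G FRET substrate then added for 2 h at RT before fluorescence reading.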

[8] = qHTS assay for small molecule agonists of the antioxidant response element (ARE) signaling pathway - cell viability counter screen (AID 743203; calls by dose curve; further: nearly all actives have a fitted effect of over 55% in size)
In short: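 Following 16 hrs of compound treatment at 37C, HepG2 cells with an ARE-controlled beta-lactamase gene were lysed with CellTiter-Glo. Luminescence was read after 30 min at room temperature.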

[9] = qHTS assay for small molecule activators of the heat shock response signaling pathway - cell viability counter screen (AID 743209); further: nearly all actives have a fitted effect of over 50% in size
In short: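 Readout: CellTiter-Glo luminescence, 30 min at room temperature. System: HSE-bla HeLa cells, 1500/well, plated overnight. Treatment: compounds in DMSO, 5 h at 37 C.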

[10] = qHTS assay to identify small molecule agonists of the peroxisome proliferator-activated receptor delta (PPARd) signaling pathway - cell viability counter screen (AID 743211); further: nearly all actives have a fitted effect of over 55% in size
In short: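 qHTS cell viability: PPARd-bla HEK293H; 17 h cpd, 37C; CellTiter-Glo, luminescence at 30 min RT.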

[11] = molecular target: Peroxisome proliferator-activated receptor delta (Homo sapiens) (UniProt Q03181); assay: qHTS assay to identify small molecule agonists of the peroxisome proliferator-activated receptor delta (PPARd) signaling pathway (AID 743212; calls by dose curve)
In short: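 A PPARd-bla HEK293H line with beta-lactamase under an Upstream Activator Sequence is treated with compounds at 37 C. Substrate loading for 2 h at room temperature precedes the fluorescence measurement.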

[12] = qHTS assay to identify small molecule antagonists of the peroxisome proliferator-activated receptor delta (PPARd) signaling pathway - cell viability counter screen (AID 743213); further: nearly all actives have a fitted effect of over 50% in size
In short: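 Luminescence from CellTiter-Glo, added after the bla read and incubated 30 min at room temperature, gives viability of HEK293H PPARd-bla cells exposed to compounds for 17 h at 37 C with 300 nM L165041.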

[13] = molecular target: Peroxisome proliferator-activated receptor delta (Homo sapiens) (UniProt Q03181); assay: qHTS assay to identify small molecule antagonists of the peroxisome proliferator-activated receptor delta (PPARd) signaling pathway (AID 743215; active means well fitted inhibition curve with a large enough effect in the signal ratio in the repeat runs, not every such curve was filed as active; the % refers to the signal ratio;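 further: cells stimulated with agonist L165041 at 300 nM final during compound exposure; series mostly up to about 62 µM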)
In short: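 HEK293H UAS-bla, PPARd; agonist L165041 300 nM final with cpd in DMSO; 37 C 17 h; FRET substrate, RT 2 h; fluorescence intensity.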

[14] = qHTS assay to identify small molecule agonists of the farnesoid-X-receptor (FXR) signaling pathway - cell viability counter screen (AID 743218); further: nearly all actives have a fitted effect of over 45% in size
In short: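 Parallel cytotoxicity test: compound-treated (16 h, 37 C) HEK 293T FXR-bla reporter cells were lysed with CellTiter-Glo and luminescence recorded.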

[15] = molecular target: Vitamin D3 receptor (Homo sapiens) (UniProt P11473); assay: qHTS assay to identify small molecule agonists of the vitamin D receptor (VDR) signaling pathway (AID 743222; calls by dose curve)
In short: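 In VDR-bla cells, compound-induced beta-lactamase expression is quantified by FRET substrate fluorescence. Treatment lasts 16 h at 37C; substrate develops 2 h at room temperature.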

[16] = molecular target: Vitamin D3 receptor (Homo sapiens) (UniProt P11473); assay: qHTS assay to identify small molecule antagonists of the vitamin D receptor (VDR) signaling pathway (AID 743223; active means well fitted inhibition curve with a large enough effect in the signal ratio in the repeat runs, not every such curve was filed as active; the % refers to the signal ratio)
In short: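 Reporter line VDR-bla; stimulus 1alpha,25-(OH)2 vitamin D3, 3 nM final; compound co-addition, 16 h 37C/5% CO2; LiveBLAzer B/G substrate 2 h RT; fluorescence intensity.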

[17] = qHTS assay for small molecule activators of the heat shock response signaling pathway (AID 743210; active means well fitted activation curve with a large enough effect in the signal ratio in the repeat runs, with a control signal flat, not every such curve was filed as active; the % refers to the signal ratio;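 further: HeLa cells with beta-lactamase reporter driven by heat shock elements; series mostly up to about 63 µM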)
In short: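 Reporter gene assay: HeLa cells stably bearing an HSE-bla construct, compound treatment 5 h at 37 C, LiveBLAzer substrate 2.5 h at RT, fluorescence intensity.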

[18] = qHTS assay to identify small molecule antagonists of the farnesoid-X-receptor (FXR) signaling pathway - cell viability counter screen (AID 743221; active means well fitted cell-killing curve with a large enough effect in the repeat runs, not every such curve was filed as active; further: nearly all actives have a fitted effect of over 50% in size)
In short: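 After a 5 h settling period, FXR-bla HEK 293T cells receive compound and chenodeoxycholic acid (50 uM final) and incubate 16 h at 37 C; CellTiter-Glo luminescence, read after 30 min at room temperature, reports cell viability.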

[19] = molecular target: Bile acid receptor (Homo sapiens) (UniProt Q96RI1); assay: qHTS assay to identify small molecule antagonists of the farnesoid-X-receptor (FXR) signaling pathway (AID 743217; active means well fitted inhibition curve with a large enough effect in the signal ratio in the repeat runs, not every such curve was filed as active; the % refers to the signal ratio)
In short: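 GeneBLAzer FXR-UAS-bla HEK 293T, CDCA-stimulated (50 uM final). Compound treatment 16 h, 37 °C. Detection: beta-lactamase cleavage of B/G FRET substrate, fluorescence.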

[20] = molecular target: Bile acid receptor (Homo sapiens) (UniProt Q96RI1); assay: qHTS assay to identify small molecule agonists of the farnesoid-X-receptor (FXR) signaling pathway (AID 743220; active means well fitted activation curve with a large enough effect in the signal ratio in the repeat runs, not every such curve was filed as active; the % refers to the signal ratio)
In short: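 Beta-lactamase reporter under UAS control in GeneBLAzer FXR HEK 293T cells (5000/well) measured with LiveBLAzer FRET substrate after 2 h at room temperature. Compound exposure lasted 16 h at 37C.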

Chain of Peroxisome proliferator-activated receptor delta (Homo sapiens) (Q03181 whole entry, looked up): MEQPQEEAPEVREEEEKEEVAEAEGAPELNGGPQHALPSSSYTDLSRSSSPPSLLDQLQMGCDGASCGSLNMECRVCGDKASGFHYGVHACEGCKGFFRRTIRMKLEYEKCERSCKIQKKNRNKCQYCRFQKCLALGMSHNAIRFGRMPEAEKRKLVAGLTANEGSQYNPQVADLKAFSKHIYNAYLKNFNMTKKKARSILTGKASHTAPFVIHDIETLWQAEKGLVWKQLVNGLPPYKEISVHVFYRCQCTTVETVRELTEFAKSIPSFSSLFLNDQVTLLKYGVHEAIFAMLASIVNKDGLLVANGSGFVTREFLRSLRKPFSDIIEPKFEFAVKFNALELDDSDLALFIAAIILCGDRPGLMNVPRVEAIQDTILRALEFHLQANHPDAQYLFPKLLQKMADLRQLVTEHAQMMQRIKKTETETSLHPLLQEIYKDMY
Chain of Bile acid receptor (Homo sapiens) (Q96RI1 whole entry, looked up): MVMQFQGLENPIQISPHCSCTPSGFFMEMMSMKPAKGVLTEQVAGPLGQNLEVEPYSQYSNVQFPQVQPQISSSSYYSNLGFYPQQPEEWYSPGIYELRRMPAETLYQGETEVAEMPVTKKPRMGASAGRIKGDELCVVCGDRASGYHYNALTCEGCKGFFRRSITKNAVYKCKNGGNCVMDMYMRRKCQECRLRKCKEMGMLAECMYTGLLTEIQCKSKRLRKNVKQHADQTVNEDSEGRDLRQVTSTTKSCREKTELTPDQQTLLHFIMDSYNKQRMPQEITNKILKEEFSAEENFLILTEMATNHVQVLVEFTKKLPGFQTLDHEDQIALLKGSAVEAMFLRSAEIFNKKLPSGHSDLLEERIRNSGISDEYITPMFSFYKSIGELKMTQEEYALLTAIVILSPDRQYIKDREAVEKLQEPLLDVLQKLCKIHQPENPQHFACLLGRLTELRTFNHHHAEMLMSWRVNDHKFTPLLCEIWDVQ
Chain of Vitamin D3 receptor (Homo sapiens) (P11473 whole entry, looked up): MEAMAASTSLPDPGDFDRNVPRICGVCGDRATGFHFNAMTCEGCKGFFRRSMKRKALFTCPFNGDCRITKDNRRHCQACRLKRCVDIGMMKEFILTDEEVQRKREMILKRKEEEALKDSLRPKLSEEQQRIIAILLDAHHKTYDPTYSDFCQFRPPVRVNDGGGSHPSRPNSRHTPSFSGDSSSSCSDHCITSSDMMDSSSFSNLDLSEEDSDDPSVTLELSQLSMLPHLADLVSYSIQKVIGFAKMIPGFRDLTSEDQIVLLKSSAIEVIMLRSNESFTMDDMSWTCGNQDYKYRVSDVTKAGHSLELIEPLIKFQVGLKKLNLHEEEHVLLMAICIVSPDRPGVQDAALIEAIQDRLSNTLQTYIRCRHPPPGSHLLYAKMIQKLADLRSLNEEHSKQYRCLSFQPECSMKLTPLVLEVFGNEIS
Chain of Aryl hydrocarbon receptor (Homo sapiens) (P35869 whole entry, looked up): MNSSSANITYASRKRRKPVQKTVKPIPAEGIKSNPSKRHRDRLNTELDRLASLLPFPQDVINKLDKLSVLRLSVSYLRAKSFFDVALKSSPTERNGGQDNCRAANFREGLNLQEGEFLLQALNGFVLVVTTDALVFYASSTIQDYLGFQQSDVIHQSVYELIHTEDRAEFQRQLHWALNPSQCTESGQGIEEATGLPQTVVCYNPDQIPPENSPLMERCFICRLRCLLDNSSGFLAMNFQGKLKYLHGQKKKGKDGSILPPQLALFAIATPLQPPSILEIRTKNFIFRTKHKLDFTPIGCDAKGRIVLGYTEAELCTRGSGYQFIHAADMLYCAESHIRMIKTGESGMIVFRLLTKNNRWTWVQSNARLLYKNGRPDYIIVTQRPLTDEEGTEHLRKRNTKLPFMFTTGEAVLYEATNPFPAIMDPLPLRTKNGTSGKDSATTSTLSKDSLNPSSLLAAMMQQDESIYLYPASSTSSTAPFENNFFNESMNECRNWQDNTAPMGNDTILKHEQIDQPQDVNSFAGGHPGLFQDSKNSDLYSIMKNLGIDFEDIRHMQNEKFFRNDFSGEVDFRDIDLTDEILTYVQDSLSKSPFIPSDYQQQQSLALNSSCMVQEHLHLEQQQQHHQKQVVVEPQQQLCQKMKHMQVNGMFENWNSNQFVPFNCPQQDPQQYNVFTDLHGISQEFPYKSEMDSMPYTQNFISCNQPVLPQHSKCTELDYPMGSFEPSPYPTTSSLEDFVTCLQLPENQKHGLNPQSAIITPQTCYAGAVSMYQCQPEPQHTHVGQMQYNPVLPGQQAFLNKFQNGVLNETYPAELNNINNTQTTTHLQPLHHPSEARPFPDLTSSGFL
Chain of Peroxisome proliferator-activated receptor gamma (Homo sapiens) (P37231 whole entry, looked up): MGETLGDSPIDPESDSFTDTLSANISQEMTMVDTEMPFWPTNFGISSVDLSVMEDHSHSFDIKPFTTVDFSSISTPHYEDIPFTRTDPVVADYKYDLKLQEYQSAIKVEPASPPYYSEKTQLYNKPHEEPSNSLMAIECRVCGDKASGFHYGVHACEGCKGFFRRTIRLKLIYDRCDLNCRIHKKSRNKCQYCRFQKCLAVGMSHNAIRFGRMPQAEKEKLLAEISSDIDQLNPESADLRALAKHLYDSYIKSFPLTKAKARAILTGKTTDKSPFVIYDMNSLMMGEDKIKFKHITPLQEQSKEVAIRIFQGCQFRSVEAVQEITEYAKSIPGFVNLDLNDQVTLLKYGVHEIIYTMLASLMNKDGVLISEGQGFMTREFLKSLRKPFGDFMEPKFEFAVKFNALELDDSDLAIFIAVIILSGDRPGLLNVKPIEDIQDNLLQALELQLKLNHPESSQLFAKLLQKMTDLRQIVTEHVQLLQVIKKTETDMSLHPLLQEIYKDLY

Structure (SMILES) | Potency [1] | Potency [2] | Potency [3] | Potency [4] | Potency [5] | outcome [6] | Potency [7] | outcome [8] | outcome [9] | outcome [10] | outcome [11] | outcome [12] | outcome [13] | outcome [14] | outcome [15] | outcome [16] | outcome [17] | outcome [18] | outcome [19] | outcome [20]
CCCCN1C=CN(C)C1 | inactive | inactive | inactive | inactive | inactive | inactive | inactive | inactive | inactive | inactive | inactive | inactive | inactive | inactive | inactive | inactive |  |  |  | 
CCOC(=O)c1cnc2c(cnn2CC)c1NN=C(C)C | inactive | 29.8 µM (active) | inactive | inactive | inactive | inactive | inactive | inactive | inactive | inactive | inactive | inactive |  |  | inactive |  | inactive | inactive |  | 
NS(=O)(=O)Cc1noc2ccccc12 | inactive | inactive | inactive | inactive | inactive | inactive | inactive | inactive |  | inactive |  | inactive |  | inactive |  |  | inactive | inactive | inactive | inactive
Cc1nc2ccc(CN(C)c3ccc(C(=O)N[C@@H](CCC(=O)O)C(=O)O)s3)cc2c(=O)[nH]1 | inactive | inactive | inactive | inactive | inactive | inactive | inactive | inactive | inactive | inactive | inactive | inactive | inactive |  | inactive | inactive | inactive | inactive |  | inactive
CC(=O)NC(=O)c1ccccc1O | inactive | inactive | inactive | inactive | inactive | inactive | inactive | inactive | inactive |  | inactive | inactive | inactive | inactive |  |  | inactive | inactive |  | 
CC(C)(C)C(=O)Oc1ccc(S(=O)(=O)Nc2ccccc2C(=O)NCC(=O)O)cc1 | inactive | 11.9 µM (active) | inactive | inactive | inactive | inactive | inactive | inactive |  | inactive | inactive | inactive | inactive |  | inactive | inactive |  | inactive | inactive | inactive
CCN(Cc1ccccc1)c1ccccc1 | inactive | inactive | inactive | inactive | inactive | inactive | inactive | inactive | inactive | inactive | inactive | inactive | inactive |  |  |  | inactive | inactive |  | 
CCC(=O)OCc1ccccc1 | inactive | inactive | inactive | inactive | inactive | inactive | inactive | inactive | inactive | inactive | inactive | inactive | inactive | inactive | inactive |  | inactive | inactive |  | 
CC(=O)Nc1ccc(OCC(O)CNC(C)C)cc1 (stereo not given) | inactive | inactive | inactive | inactive | inactive | inactive | inactive | inactive | inactive | inactive | inactive | inactive | inactive | inactive | inactive | inactive | inactive | inactive | inactive | inactive
NCCCC[C@H](N[C@@H](CCc1ccccc1)C(=O)O)C(=O)N1CCC[C@H]1C(=O)O | inactive | inactive | inactive | inactive | inactive | inactive | inactive | inactive | inactive | inactive |  | inactive |  | inactive |  |  |  | inactive | inactive | 
COc1cc(C(=O)OC(COCCC(C)C)CN2CCOCC2)cc(OC)c1OC (stereo not given) | inactive | inactive | inactive | inactive | inactive | inactive | inactive | inactive | inactive | inactive | inactive |  | inactive | inactive | inactive | inactive |  | inactive | inactive | 
CCCC(C)C(=O)OCC (stereo not given) | inactive | inactive | inactive | inactive | inactive | inactive | inactive | inactive | inactive | inactive | inactive | inactive |  | inactive | inactive |  |  | inactive |  | 
N[C@@H](CCC(=O)O)C(=O)O | inactive | inactive | inactive | inactive | inactive | inactive | inactive | inactive |  | inactive | inactive | inactive | inactive | inactive | inactive |  |  | inactive |  | 
CN(C)[C@@H]1C(=O)C(C(=O)NCN2CCCC2)=C(O)[C@@]2(O)C(=O)C3=C(O)c4c(O)cccc4[C@@](C)(O)C3C[C@@H]12 (stereo not given in full) | inactive | inactive | inactive | inactive | inactive | inactive | inactive | inactive |  | inactive |  | inactive |  | inactive | inactive |  | inactive | inactive |  | 
NC(CCC(=O)O)C(=O)O (stereo not given) | inactive | inactive | inactive | inactive | inactive | inactive | inactive | inactive | inactive | inactive | inactive | inactive | inactive | inactive | inactive |  |  | inactive |  | 
C=CCOCC(O)CO (stereo not given) | inactive | inactive | inactive | inactive | inactive | inactive | inactive | inactive | inactive | inactive |  | inactive |  | inactive | inactive |  | inactive | inactive | inactive | 
